Experimental data from the supplement of paper PMC3545927.
The other results are listed elsewhere or left out. The true hit rate is not given.

Molecular target: furin, P09958
Assay: furin cleavage Z-score vs untreated control; higher = more cleavage, active = 3.5 or more, inactive = 1 or less, 8 variable residues between constant flanks
Method in brief: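 Purified furin cleaved 8-mer peptides that were fused to a cDNA oligonucleotide and held on magnetic beads by their N-terminus. Each 0.01 ml reaction used a 1:10 enzyme:substrate ratio in 50 mM HEPES pH 7.5 with CaCl2 and NaCl and ran 7.5, 15 or 30 min. Released DNA was adapter-tagged by PCR and sequenced, and read counts gave abundance. The cleavage Z-score came from log counts against furin-free reactions, lowess-adjusted and scaled by median absolute deviation.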

Chain of furin, P09958 (P09958 whole entry): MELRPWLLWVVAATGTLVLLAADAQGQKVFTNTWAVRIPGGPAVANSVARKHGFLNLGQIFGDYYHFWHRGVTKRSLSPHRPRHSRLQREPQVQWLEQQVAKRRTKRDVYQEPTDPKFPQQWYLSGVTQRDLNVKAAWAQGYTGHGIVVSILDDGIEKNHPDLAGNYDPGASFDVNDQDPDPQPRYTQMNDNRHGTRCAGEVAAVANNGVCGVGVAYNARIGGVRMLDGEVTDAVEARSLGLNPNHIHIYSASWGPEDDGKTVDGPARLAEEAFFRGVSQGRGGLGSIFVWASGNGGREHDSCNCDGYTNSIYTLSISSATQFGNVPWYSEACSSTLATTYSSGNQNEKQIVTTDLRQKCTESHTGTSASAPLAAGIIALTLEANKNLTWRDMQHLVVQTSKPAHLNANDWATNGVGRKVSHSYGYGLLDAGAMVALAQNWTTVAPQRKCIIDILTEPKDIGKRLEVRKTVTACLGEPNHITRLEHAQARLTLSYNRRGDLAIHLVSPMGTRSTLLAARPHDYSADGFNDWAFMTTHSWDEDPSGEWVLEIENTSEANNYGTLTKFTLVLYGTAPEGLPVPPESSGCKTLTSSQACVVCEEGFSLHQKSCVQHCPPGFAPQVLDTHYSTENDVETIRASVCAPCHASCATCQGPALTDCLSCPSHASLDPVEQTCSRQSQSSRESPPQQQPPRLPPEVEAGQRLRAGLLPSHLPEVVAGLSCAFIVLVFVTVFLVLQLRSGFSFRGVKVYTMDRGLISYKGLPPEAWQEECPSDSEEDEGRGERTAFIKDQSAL

B1: FS-3261 (peptide)
chain: CARRIRFVGRAGNASASA
With B1 the “furin cleavage Z-score” value (7.5 min) was 0.201 (inactive), the “furin cleavage Z-score” value (15 min) was 1.15 and the “furin cleavage Z-score” value (30 min) was 3.25.

B2: FS-1161 (peptide)
chain: CARRQVWKRRAGNASASA
For B2, the “furin cleavage Z-score” value (7.5 min) was 0.586 (inactive), the “furin cleavage Z-score” value (15 min) was 4.58 (active) and the “furin cleavage Z-score” value (30 min) was 4.41 (active).

B3: FS-713 (peptide)
chain: CARRLRDKRRAGNASASA
In the case of B3, the “furin cleavage Z-score” value (7.5 min) is reported as 0.73 (inactive), the “furin cleavage Z-score” value (15 min) is reported as 2.01 and the “furin cleavage Z-score” value (30 min) is reported as 1.44.

B4: HC1645 (peptide)
chain: CAGWFTAGYSAGNASASA
With B4 the “furin cleavage Z-score” value (7.5 min) was 0.812 (inactive), the “furin cleavage Z-score” value (15 min) was -0.589 (inactive) and the “furin cleavage Z-score” value (30 min) was 0.435 (inactive).

B5: HC2229 (peptide)
chain: CAEVVTSTYVAGNASASA
B5 was tested, and the “furin cleavage Z-score” value (7.5 min) was 0.886 (inactive), the “furin cleavage Z-score” value (15 min) was 0.18 (inactive) and the “furin cleavage Z-score” value (30 min) was 0.589 (inactive).

B6: HC134 (peptide)
chain: CAEVVCSTWVAGNASASA
For B6, the “furin cleavage Z-score” value (7.5 min) was -0.675 (inactive), the “furin cleavage Z-score” value (15 min) was -0.0617 (inactive) and the “furin cleavage Z-score” value (30 min) was -0.318 (inactive).

B7: FS-309 (peptide)
chain: CAVHHRPKRGAGNASASA
With B7 the “furin cleavage Z-score” value (7.5 min) was 12 (active), the “furin cleavage Z-score” value (15 min) was 10.8 (active) and the “furin cleavage Z-score” value (30 min) was 9.72 (active).

B8: FS-665 (peptide)
chain: CAILHRQKRGAGNASASA
With B8 the “furin cleavage Z-score” value (7.5 min) was 12.5 (active), the “furin cleavage Z-score” value (15 min) was 12.9 (active) and the “furin cleavage Z-score” value (30 min) was 9.04 (active).

B9: FS-899 (peptide)
chain: CAYDCRCKRGAGNASASA
For B9, the “furin cleavage Z-score” value (7.5 min) was 0.698 (inactive), the “furin cleavage Z-score” value (15 min) was 0.0271 (inactive) and the “furin cleavage Z-score” value (30 min) was 1.85.

B10: HC2406 (peptide)
chain: CAEVPCHRPMAGNASASA
In the case of B10, the “furin cleavage Z-score” value (7.5 min) is reported as -0.721 (inactive), the “furin cleavage Z-score” value (15 min) is reported as 1.03 and the “furin cleavage Z-score” value (30 min) is reported as -0.487 (inactive).

B11: HC486 (peptide)
chain: CARCDLEDRDAGNASASA
In the case of B11, the “furin cleavage Z-score” value (7.5 min) is reported as 1.03, the “furin cleavage Z-score” value (15 min) is reported as -0.684 (inactive) and the “furin cleavage Z-score” value (30 min) is reported as -1.47 (inactive).

B12: HC976 (peptide)
chain: CAVQNEITLTAGNASASA
In the case of B12, the “furin cleavage Z-score” value (7.5 min) is reported as -0.158 (inactive), the “furin cleavage Z-score” value (15 min) is reported as -0.101 (inactive) and the “furin cleavage Z-score” value (30 min) is reported as 0.696 (inactive).

B13: HC85 (peptide)
chain: CAVVCISMSYAGNASASA
With B13 the “furin cleavage Z-score” value (7.5 min) was -1.62 (inactive), the “furin cleavage Z-score” value (15 min) was -2.02 (inactive) and the “furin cleavage Z-score” value (30 min) was -0.461 (inactive).

B14: FS-1451 (peptide)
chain: CAEPHRARRGAGNASASA
With B14 the “furin cleavage Z-score” value (7.5 min) was 5.81 (active), the “furin cleavage Z-score” value (15 min) was 5.59 (active) and the “furin cleavage Z-score” value (30 min) was 6.2 (active).

B15: FS-850 (peptide)
chain: CAQRRRARRGAGNASASA
With B15 the “furin cleavage Z-score” value (7.5 min) was 2.4, the “furin cleavage Z-score” value (15 min) was 2.13 and the “furin cleavage Z-score” value (30 min) was 0.325 (inactive).

B16: FS-1060 (peptide)
chain: CARGCRARRGAGNASASA
In the case of B16, the “furin cleavage Z-score” value (7.5 min) is reported as 3.97 (active), the “furin cleavage Z-score” value (15 min) is reported as 3.87 (active) and the “furin cleavage Z-score” value (30 min) is reported as 2.93.

B17: HC2482 (peptide)
chain: CAQTPCSAHLAGNASASA
B17 was tested, and the “furin cleavage Z-score” value (7.5 min) was -0.0432 (inactive), the “furin cleavage Z-score” value (15 min) was 0.702 (inactive) and the “furin cleavage Z-score” value (30 min) was 2.39.

B18: HC2574 (peptide)
chain: CASTPCSAHKAGNASASA
For B18, the “furin cleavage Z-score” value (7.5 min) was -0.715 (inactive), the “furin cleavage Z-score” value (15 min) was 0.189 (inactive) and the “furin cleavage Z-score” value (30 min) was -1.56 (inactive).

B19: HC1391 (peptide)
chain: CATSRSACQRAGNASASA
With B19 the “furin cleavage Z-score” value (7.5 min) was 0.0948 (inactive), the “furin cleavage Z-score” value (15 min) was 0.314 (inactive) and the “furin cleavage Z-score” value (30 min) was 0.239 (inactive).

B20: FS-2029 (peptide)
chain: CARICRDIPKAGNASASA
In the case of B20, the “furin cleavage Z-score” value (7.5 min) is reported as 3.76 (active), the “furin cleavage Z-score” value (15 min) is reported as 5.68 (active) and the “furin cleavage Z-score” value (30 min) is reported as 4.88 (active).

B21: FS-2474 (peptide)
chain: CATTKRDAGKAGNASASA
For B21, the “furin cleavage Z-score” value (7.5 min) was -0.152 (inactive), the “furin cleavage Z-score” value (15 min) was -0.387 (inactive) and the “furin cleavage Z-score” value (30 min) was 0.96 (inactive).

B22: FS-2553 (peptide)
chain: CARFKRKDRMAGNASASA
B22 was tested, and the “furin cleavage Z-score” value (7.5 min) was 4.28 (active), the “furin cleavage Z-score” value (15 min) was 3.52 (active) and the “furin cleavage Z-score” value (30 min) was 4.13 (active).

B23: FS-1948 (peptide)
chain: CARFKRKLPKAGNASASA
In the case of B23, the “furin cleavage Z-score” value (7.5 min) is reported as 0.844 (inactive), the “furin cleavage Z-score” value (15 min) is reported as 1.94 and the “furin cleavage Z-score” value (30 min) is reported as 3.55 (active).

B24: FS-1067 (peptide)
chain: CARPGRKDRRAGNASASA
With B24 the “furin cleavage Z-score” value (7.5 min) was 0.778 (inactive), the “furin cleavage Z-score” value (15 min) was 1.1 and the “furin cleavage Z-score” value (30 min) was 0.538 (inactive).

B25: FS-2003 (peptide)
chain: CAREGRDGPKAGNASASA
For B25, the “furin cleavage Z-score” value (7.5 min) was 0.305 (inactive), the “furin cleavage Z-score” value (15 min) was -0.0392 (inactive) and the “furin cleavage Z-score” value (30 min) was -2.05 (inactive).

B26: FS-2811 (peptide)
chain: CARSKRIAGKAGNASASA
In the case of B26, the “furin cleavage Z-score” value (7.5 min) is reported as 0.535 (inactive), the “furin cleavage Z-score” value (15 min) is reported as -0.714 (inactive) and the “furin cleavage Z-score” value (30 min) is reported as 0.638 (inactive).

B27: FS-2268 (peptide)
chain: CARKKRKSPKAGNASASA
In the case of B27, the “furin cleavage Z-score” value (7.5 min) is reported as 0.83 (inactive), the “furin cleavage Z-score” value (15 min) is reported as 2.91 and the “furin cleavage Z-score” value (30 min) is reported as 2.06.

B28: FS-2259 (peptide)
chain: CARFKRAAGKAGNASASA
B28 was tested, and the “furin cleavage Z-score” value (7.5 min) was 11.2 (active), the “furin cleavage Z-score” value (15 min) was 12.2 (active) and the “furin cleavage Z-score” value (30 min) was 9.21 (active).

B29: HC1454 (peptide)
chain: CAVRVCEKMAAGNASASA
B29 was tested, and the “furin cleavage Z-score” value (7.5 min) was -0.509 (inactive), the “furin cleavage Z-score” value (15 min) was -1.63 (inactive) and the “furin cleavage Z-score” value (30 min) was -0.874 (inactive).

B30: HC2085 (peptide)
chain: CAVVCCSMSLAGNASASA
In the case of B30, the “furin cleavage Z-score” value (7.5 min) is reported as -0.7 (inactive), the “furin cleavage Z-score” value (15 min) is reported as -0.0853 (inactive) and the “furin cleavage Z-score” value (30 min) is reported as 0.456 (inactive).

B31: HC482 (peptide)
chain: CAACNWTRGEAGNASASA
For B31, the “furin cleavage Z-score” value (7.5 min) was 0.0668 (inactive), the “furin cleavage Z-score” value (15 min) was 0.0745 (inactive) and the “furin cleavage Z-score” value (30 min) was -0.647 (inactive).

B32: HC57 (peptide)
chain: CATTPYSGSWAGNASASA
With B32 the “furin cleavage Z-score” value (7.5 min) was -0.402 (inactive), the “furin cleavage Z-score” value (15 min) was -1.77 (inactive) and the “furin cleavage Z-score” value (30 min) was -1.07 (inactive).

B33: HC2092 (peptide)
chain: CAVVCCSMSEAGNASASA
B33 was tested, and the “furin cleavage Z-score” value (7.5 min) was 0.169 (inactive), the “furin cleavage Z-score” value (15 min) was -0.137 (inactive) and the “furin cleavage Z-score” value (30 min) was 0.14 (inactive).

B34: HC286 (peptide)
chain: CAGKLPATQLAGNASASA
In the case of B34, the “furin cleavage Z-score” value (7.5 min) is reported as -0.891 (inactive), the “furin cleavage Z-score” value (15 min) is reported as 0.888 (inactive) and the “furin cleavage Z-score” value (30 min) is reported as -0.728 (inactive).

B35: FS-2610 (peptide)
chain: CARSWRLACEAGNASASA
With B35 the “furin cleavage Z-score” value (7.5 min) was -1.13 (inactive), the “furin cleavage Z-score” value (15 min) was -1.31 (inactive) and the “furin cleavage Z-score” value (30 min) was -0.906 (inactive).

B36: HC684 (peptide)
chain: CALTGRDKNQAGNASASA
For B36, the “furin cleavage Z-score” value (7.5 min) was -0.69 (inactive), the “furin cleavage Z-score” value (15 min) was -0.684 (inactive) and the “furin cleavage Z-score” value (30 min) was -0.181 (inactive).

B37: FS-2488 (peptide)
chain: CARFKRLACMAGNASASA
For B37, the “furin cleavage Z-score” value (7.5 min) was 1.67, the “furin cleavage Z-score” value (15 min) was 1.17 and the “furin cleavage Z-score” value (30 min) was 4.11 (active).

B38: FS-2489 (peptide)
chain: CARFKRLADMAGNASASA
With B38 the “furin cleavage Z-score” value (7.5 min) was 2.25, the “furin cleavage Z-score” value (15 min) was 3.3 and the “furin cleavage Z-score” value (30 min) was 4.96 (active).

B39: FS-2129 (peptide)
chain: CARAQRSPQQAGNASASA
B39 was tested, and the “furin cleavage Z-score” value (7.5 min) was -0.476 (inactive), the “furin cleavage Z-score” value (15 min) was 0.539 (inactive) and the “furin cleavage Z-score” value (30 min) was 1.62.

B40: FS-3088 (peptide)
chain: CARSNRFSWMAGNASASA
With B40 the “furin cleavage Z-score” value (7.5 min) was 1.34, the “furin cleavage Z-score” value (15 min) was 0.175 (inactive) and the “furin cleavage Z-score” value (30 min) was 0.252 (inactive).

B41: FS-2414 (peptide)
chain: CARFKKLADMAGNASASA
With B41 the “furin cleavage Z-score” value (7.5 min) was -1 (inactive), the “furin cleavage Z-score” value (15 min) was -2.01 (inactive) and the “furin cleavage Z-score” value (30 min) was 0.965 (inactive).

B42: FS-1891 (peptide)
chain: CARFKRDPNQAGNASASA
With B42 the “furin cleavage Z-score” value (7.5 min) was 5.07 (active), the “furin cleavage Z-score” value (15 min) was 6.2 (active) and the “furin cleavage Z-score” value (30 min) was 6.47 (active).

B43: FS-3154 (peptide)
chain: CARFKRAIFQAGNASASA
With B43 the “furin cleavage Z-score” value (7.5 min) was 3.12, the “furin cleavage Z-score” value (15 min) was 6.07 (active) and the “furin cleavage Z-score” value (30 min) was 9.35 (active).

B44: FS-2662 (peptide)
chain: CARFERAIGPAGNASASA
B44 was tested, and the “furin cleavage Z-score” value (7.5 min) was 1.09, the “furin cleavage Z-score” value (15 min) was 0.675 (inactive) and the “furin cleavage Z-score” value (30 min) was 1.32.

B45: HC1397 (peptide)
chain: CATFDRLQVLAGNASASA
For B45, the “furin cleavage Z-score” value (7.5 min) was -1.63 (inactive), the “furin cleavage Z-score” value (15 min) was -1.93 (inactive) and the “furin cleavage Z-score” value (30 min) was -0.453 (inactive).

B46: FS-2249 (peptide)
chain: CAQEKRSVFQAGNASASA
With B46 the “furin cleavage Z-score” value (7.5 min) was -0.752 (inactive), the “furin cleavage Z-score” value (15 min) was 1.01 and the “furin cleavage Z-score” value (30 min) was 0.632 (inactive).
